Only a sample is shown.
aSyn UTR act – Activators via SNCA 5'UTR binding, MLPCN | alpha-synuclein 5'UTR reporter, activators screen | activity score, % (tested at 7.5 µM), hits read low | actives 7.1% (n = 300,000) | AID 1814; in the data active = activity score below about -60%
An asterisk follows results filed as active.

SMILES | aSyn UTR act
Cc1ccc2nc(-c3ccc(NC(=O)CN(c4ccccc4C)S(C)(=O)=O)cc3)sc2c1 | -164*
CC(=O)c1c(C)[nH]c(C(=O)Nc2ccc(Cl)cc2F)c1C | -186*
COCc1c(C(=O)Nc2nc(C)cs2)oc2ccccc12 | -88*
CCN(CCn1cccn1)Cc1cn[nH]c1-c1ccc(-c2ccccc2)cc1 | -67*
O=C(N/N=C(\c1ccccc1)c1ccccn1)c1cccc([N+](=O)[O-])c1 | 99
O=C(O)c1cccc(NC2=Nc3cccc4cccc2c34)c1 | -114*
C(=C\c1ccccc1)/C=N/Nc1nc2ccccc2s1 | -191*
O=C1NC2(CCCCC2)C(=O)N1/N=C/c1ccccc1Br | -81*
CCc1ccc(Nc2ncc3c(n2)CC(C)(C)CC3=O)cc1 | -141*
COc1ccc(CCn2nc(C)c([N+](=O)[O-])c2C)cc1 | -101*
Fc1cccc(/C=N/Nc2ccccn2)c1 | -277*
COc1cccc(NC(=S)Nc2cccnc2)c1 | -93*
O=C1SC(SC(=Nc2ccccc2)Nc2ccccc2)C(=O)N1c1ccccc1 (stereo not drawn) | -132*
O=C(O)c1ccccc1C(=O)Nc1ccc(Oc2cccc3ccccc23)cc1 | 94
O=C(NCC1CCCO1)c1ccc2nc(N3CCCCC3)sc2c1 (stereo not drawn) | -194*
CC(=O)Nc1ccc(S(=O)(=O)N(Cc2cccnc2)Cc2cc3ccc(C)cc3[nH]c2=O)cc1 | 60
CCc1noc(C)c1C(=O)Nc1nc(-c2cccs2)cs1 | -66*
C=CCOc1ccc(/C=N/Nc2ccccn2)cc1OC | -246*
O=C(Nc1cccc(-c2cnc3ccccc3n2)c1)c1cccc(NC(=O)c2ccco2)c1 | -95*
Cc1c(C(=O)NCCc2ccccc2)oc2ccccc12 | -69*
O=C(Nc1cnc2ccccc2c1)c1cccnc1 | -101*
Oc1c(CN2CCN(c3ccccn3)CC2)cc(Cl)c2cccnc12 | 92
CC(=O)c1cccc(NC(=S)NC(=O)CC(C)(C)C)c1 | -134*
COc1cc(O)c2c(=O)c3c(OC)c(O)ccc3oc2c1 | -78*
CSc1ccc(C(=O)/C=C/c2ccc(N)cc2)cc1 | -204*
SMILES | aSyn UTR act
CCc1ccc(N2CSC3=C(C#N)C(c4cccs4)CC(=O)N3C2)cc1 (stereo not drawn) | -94*
CCN(CC)c1ccc(NC(=O)Nc2ccc(C(C)=O)cc2)cc1 | -68*
COc1ccc(N2CCN(C(=O)c3ccc(Cn4c(=S)[nH]c5ccc(N6CCOCC6)cc5c4=O)cc3)CC2)cc1 | -111*
COc1cc(/C=N\Nc2nc3ccccc3[nH]2)cc(OC)c1OC | -82*
c1ccc(CCNc2ncnc3sccc23)nc1 | -86*
COC(=O)c1cc(/C=C/c2ccccc2)[nH]n1 | -117*
Cc1oc(-c2ccc(-c3ccccc3)cc2)nc1CN1CCN(CC(=O)N(C)C)CC1 | -143*
COc1ccc(/C(N)=N/OC(=O)CCC2CCCC2)cc1 | -71*
CC(=O)c1c(C)[nH]c(C(=O)Nc2nc(-c3ccccc3)c(C)s2)c1C | -76*
COc1ccc(-c2csc(-c3cccnc3)n2)cc1C | -243*
COc1ccc(N(C)C2=NS(=O)(=O)c3ccccc32)cc1 | -70*
Clc1ccc(-c2cc(CN3CCOCC3)no2)cc1 | -148*
CC(=O)NCc1ccc(C(=O)CCl)s1 | -64*
CN(C)c1oc(-c2ccc(OCc3ccccc3)cc2)nc1C#N | -109*
CCOC(=O)c1sc(NC(=O)c2cccs2)cc1C | -88*
CCc1ccc(-c2nc(CCl)cs2)cc1 | -123*
COc1ccccc1OC(=O)Nc1ccc(Cl)cc1 | -83*
CCCOc1ccc(/C(O)=C2/C(=O)C(=O)N(CCCn3ccnc3)C2c2ccco2)cc1 (stereo not drawn) | -68*
CCCC(=O)Nc1ccc(NC(=O)c2ccco2)cn1 | -93*
COc1cccc([C@@H]2Oc3ccc(OC)cc3C(=O)[C@H]2OC(=O)NCc2ccc3c(c2)OCO3)c1 | -137*
C/C(=N/NC(=O)c1ccccc1)c1ccc(NC(=O)C(F)(F)F)cc1 | -69*
CCc1ccc(NC(=O)C(=O)NCC2CCCO2)cc1 (stereo not drawn) | -137*
Cc1csc(Nc2nc(N)c(C(=O)Nc3ccccc3)o2)n1 | -131*
COc1ccc(/C=C/C(=O)c2ccc(OC)cc2OC)cc1 | -114*
Clc1ccc(-c2nc(NCCN3CCOCC3)c3ccccc3n2)cc1 | -90*
SMILES | aSyn UTR act
Cc1cc(C(=O)COC(=O)c2ccc(O)cc2)c(C)n1-c1ccccc1F | -78*
CCOC(=O)c1[nH]c2ccc(C)cc2c1N | -234*
Cc1cccc(Nc2nc(-c3sc(C)nc3C)cs2)c1 | -149*
N#C/C(=C\c1ccc(OC(=O)c2ccc(Cl)s2)cc1)c1nc2ccccc2[nH]1 | -287*
CCOc1ccc(/C=N/NC(=O)c2ccccc2NC(=O)c2ccc(OC)cc2)cc1 | -71*
Cc1ccnc(Nc2nc(-c3ccc(O)cc3)cs2)c1 | -232*
O=C1Nc2ccccc2S/C1=C\C(=O)N1CCCC1 | -140*
Cc1nnc(SC(=O)N2c3ccccc3Sc3ccccc32)s1 | -66*
CC#CC(=O)N1CCC(CCc2ccccc2)(C(=O)OCC)CC1 | 47
CN(C)c1ccnc2sc(C(=O)c3ccc(Br)cc3)c(N)c12 | -85*
CC(=O)Nc1ccc(-c2csc(Nc3ccccn3)n2)cc1 | -161*
CCCCN(C)C(=S)Nc1ccc2nc(N3CCN(CC)CC3)cc(C)c2c1 | -70*
Cc1ccc2nc(-c3ccc4c(c3)NC(=O)CO4)cn2c1 | -80*
COc1cc(O)c(C(=O)/C=C/c2ccccc2)c(OC)c1 | -163*
CNc1nc(N2CCc3ccccc32)ncc1F | -109*
CSc1ccccc1-c1nnc(-c2ccc(C)cc2)o1 | -106*
C=C(C)C1CC=C(C)/C(=N/NC(=O)c2cccs2)C1 (stereo not drawn) | -124*
O=c1c2c3c(sc2nc(NCCO)n1Cc1ccco1)CCCCC3 | -118*
COc1ccc2oc(C(=O)N3CCCc4ccccc43)c(C)c2c1 | -91*
COc1ccc(OCc2cc(C(=O)N3CCN(C4CCCC4)CC3)no2)c(Cl)c1 | -80*
Cc1ccc(NC(=O)Nc2nnc(-c3ccccc3)o2)cc1 | -75*
C[n+]1c2n(c3ccccc31)N=C(c1ccccc1)CS2 | -68*
CC(C)NC(=S)N/N=C/c1ccc(N2CCOCC2)cc1 | -87*
c1ccc2nc(-c3nccs3)ccc2c1 | -126*
CCCc1sc(N/N=C/c2ccccn2)nc1-c1ccc(Br)cc1 | 82
SMILES | aSyn UTR act
CCCOc1ccc(C(=O)Nc2nc(C)c(Cc3ccc4c(c3)OCO4)s2)cc1 | -68*
CC(=O)Nc1cccc(NC(=O)c2ccc(COc3ccccc3)cc2)c1 | -142*
Cc1ccc(C(=O)Nc2cccnc2Cl)cc1Cl | -156*
O=C(c1cc(-c2ccc(F)cc2)on1)N1CCOCC1 | -111*
Cc1ccc(-c2csc(NC(=O)CSc3nc4ccccc4o3)n2)cc1 | -94*
COc1ccc2cc(-c3[nH]ncc3CN3C[C@@H]4CCC[C@H]3C4)ccc2c1 | -78*
COc1ccc(/C=C/C(=O)Nc2cc(C)on2)cc1 | -216*
CCCCC(=O)Nc1sc2c(c1C(N)=O)CCC2 | -85*
O=[N+]([O-])c1ccc2oc(-c3ccccc3)nc2c1 | -236*
COc1ccc(Cn2c(SCc3ccccc3C)nc3cc(OC)c(OC)cc3c2=N)cc1 | 93
CCN(CC)c1ccc(/C=N/NC(=O)c2c(Cl)cnn2C)c(O)c1 | 90
CC(=O)Nc1ccccc1C(=O)C(=O)Nc1cccc(F)c1 | -149*
